Compound activity from PubChem.
In the library only some 19% were active in any assay of this set; here they are far more common.
IL-1B inflam inh = qHTS for Inhibitors of Inflammasome Signaling: IL-1-beta AlphaLISA Primary Screen; 360,000 tested, 4.7% active; activity change, % at 57.5 µM; THP-1 LPS/ATP IL-1B secretion, AlphaLISA, 16 h; active compounds read low; AID 743279, 2014; in the data active = activity change below about -50%; inconclusive = mostly about -30% to -49%; note: % is set by controls: 0 for no effect and ±100 for the full control effect
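THP-1 cells pretreated 1 hr with compounds (up to 57.5 uM final), then stimulated with LPS (250 ng/mL final) plus ATP (1.25 mM final); secreted IL-1B measured by AlphaLISA after 16 hr, decreased signal indicating inhibition.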
TDP1 cell CPT = qHTS for Inhibitors of human tyrosyl-DNA phosphodiesterase 1 (TDP1): qHTS in cells in presence of CPT | 420,000 tested, 12% active | chicken DT40 Tdp1-/-;hTDP1 cells + 20 nM CPT, ATP luminescence, 48 h | Potency, µM (doses to about 46.2 µM), inactives show at the highest dose activity change, negative = growth inhibition, actives largely listed as inhibitors; note: potency is the fitted concentration of half-maximal effect; % is set by controls: 0 for no effect and ±100 for the full control effect; nearly all actives have a fitted effect of over 55% in size
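Chicken DT40 Tdp1-/- cells stably complemented with human TDP1 were seeded at 400 cells/well in medium containing 20 nM camptothecin, exposed to pin-transferred compounds, and grown at 37 °C for at least 48 hr. Viability was read as ATP luminescence.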
ASM inhibitor = Inhibitors of Secretory Acid Sphingomyelinase (S-ASM): qHTS | placental ASM, HMU-PC fluorogenic substrate, 60 min | Potency, µM (series often up to 57.5 µM), without a hit: at the highest dose activity change, negative = inhibition, hits mostly inhibitors | 340,000 tested, 0.006% active; note: potency is the fitted concentration of half-maximal effect
Target sequence (P17405 47-631 limits assumed): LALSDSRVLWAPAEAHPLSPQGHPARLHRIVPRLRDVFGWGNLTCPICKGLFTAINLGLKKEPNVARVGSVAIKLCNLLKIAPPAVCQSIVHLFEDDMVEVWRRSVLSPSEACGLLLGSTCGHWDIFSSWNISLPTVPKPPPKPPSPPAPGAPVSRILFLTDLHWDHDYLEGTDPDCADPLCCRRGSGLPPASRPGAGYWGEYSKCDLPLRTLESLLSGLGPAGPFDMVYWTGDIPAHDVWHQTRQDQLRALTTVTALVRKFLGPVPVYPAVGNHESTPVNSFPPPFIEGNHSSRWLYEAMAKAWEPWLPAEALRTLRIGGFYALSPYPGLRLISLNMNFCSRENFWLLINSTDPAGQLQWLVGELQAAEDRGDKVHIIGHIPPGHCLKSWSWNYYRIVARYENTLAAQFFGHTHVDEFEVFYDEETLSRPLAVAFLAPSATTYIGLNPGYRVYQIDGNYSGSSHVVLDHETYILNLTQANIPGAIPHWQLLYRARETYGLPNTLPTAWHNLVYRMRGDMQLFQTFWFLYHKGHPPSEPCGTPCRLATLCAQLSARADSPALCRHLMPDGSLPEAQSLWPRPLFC
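qHTS format. ASM enzyme prepared from human placenta hydrolyses the fluorogenic substrate HMU-PC0 (9 uM final) over 60 min at 37 °C after a 10 min compound preincubation.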
TDP1 cell noCPT = qHTS for Inhibitors of human tyrosyl-DNA phosphodiesterase 1 (TDP1): qHTS in cells in absence of CPT. DT40 Tdp1-/- hTDP1 cells, no CPT, ATP luminescence, 48 h. Potency, µM (highest dose often 46.2 µM), for inactives: top-dose activity change, negative = growth inhibition, most hits filed as inhibitors. 420,000 tested, 15% active. AID 686978, 2013; note: potency is the fitted concentration of half-maximal effect; % is set by controls: 0 for no effect and ±100 for the full control effect; nearly all actives have a fitted effect of over 55% in size
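Growth of hTDP1-complemented DT40 Tdp1-knockout cells is measured by ATP luminescence after at least 48 hr compound exposure at 37 °C, with DMSO substituting for the 20 nM CPT used in the parallel screen.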
TGFb inhibitor = qHTS for Inhibitors of TGF-b; HepG2 CAGA-GFP TGF-b/SMAD3 reporter, GFP fluorescence, 18 h; TGF-beta stimulated, 500 pg/mL final; 410,000 tested, 1.2% active; Potency, µM (top dose mostly 46.1 µM), inactives show at the highest dose activity, negative = inhibition, most hits filed as inhibitors; note: potency is the fitted concentration of half-maximal effect; % is set by controls: 0 for no effect and ±100 for the full control effect; nearly all actives have a fitted effect of over 65% in size
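Inhibition was scored as loss of TGF-beta-induced (500 pg/mL final, 18 hours, 37 degrees C) GFP in HEPG2 cells carrying a CAGA-GFP reporter, in DMEM with 1% FBS. Well GFP was summed per cell; Activity was normalised to unstimulated and stimulated DMSO wells, then concentration-response fitting.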
HepG2 tox = qHTS for Inhibitors of TGF-b: Cytotox Counterscreen; AID 588856, 2011; Potency, µM (highest dose often 46.1 µM), without a hit: at the top dose activity change, negative = cytotoxicity, most hits filed as cytotoxic; 410,000 tested, 0.76% active; HepG2 CAGA-GFP viability, ATP luminescence, 18 h; note: potency is the fitted concentration of half-maximal effect
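HepG2 CAGA-GFP cells (1000/well, DMEM with 1% FBS) received compound, then TGF-beta at 500 pg/mL final, and were incubated 18 hours at 37 degrees C. Viability was read by CellTiter-Glo luminescence. Media-only wells were set as complete cell-killing and DMSO as no toxicity.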
Active calls of the source: *. Unless noted, calls come from the whole dose curve; as a rule, active = well fitted curve in the direction sought with a large enough effect; inconclusive = small, poorly fitted or top-dose-only effect, or another doubt; inactive = no such curve, though single readings can be large; an effect the other way counts as inactive or inconclusive.

What do the screens show for `Cc1cc2c(cc1NS(=O)(=O)c1cccc(C#N)c1)n(C)c(=O)c(=O)n2C`?
TDP1 cell CPT: 4.5%; TDP1 cell noCPT: inconclusive; TGFb inhibitor: -7.9%; HepG2 tox: -2.6%

Results for Cc1ccc(C(=O)N2CCN(c3ccccn3)CC2)cc1 ?
IL-1B inflam inh: 22.7; TDP1 cell CPT: -1.4%; ASM inhibitor: -1.8%; TDP1 cell noCPT: -18.6%; TGFb inhibitor: 11.7%; HepG2 tox: 12.4%

How did Cc1ccc(-n2nc3c(=O)n(CCCC(=O)NCc4cccc(F)c4)nc(C)c3c2C)cc1 do in these assays?
IL-1B inflam inh: -2.5; TDP1 cell CPT: inconclusive; ASM inhibitor: -1.3%; TDP1 cell noCPT: 14.6µM*; TGFb inhibitor: -31.7%; HepG2 tox: -20.6%

What do the screens show for `O=C(CC1N=C2c3ccccc3N=C(SCc3ccc(F)cc3)N2C1=O)NCc1ccc2c(c1)OCO2` (stereo not given)?
TDP1 cell CPT: inconclusive; TDP1 cell noCPT: inconclusive; TGFb inhibitor: inconclusive; HepG2 tox: 4.7%

What do the screens show for `COc1ccc(-c2ncncc2-c2ccc(OC)c(OC)c2)c(O)c1`?
IL-1B inflam inh: -13.7; TDP1 cell CPT: -11.2%; ASM inhibitor: 3.6%; TDP1 cell noCPT: -17.2%; TGFb inhibitor: -7.6%; HepG2 tox: -9.9%

What do the screens show for `COc1ccccc1C(=O)NCCNc1nc2cc(C)cc(C)c2cc1C#N`?
IL-1B inflam inh: inconclusive; TDP1 cell CPT: inconclusive; ASM inhibitor: 474.3%; TDP1 cell noCPT: 18.4µM*; TGFb inhibitor: -11.6%; HepG2 tox: -11.1%

Results for Cc1ccc(-c2ccc3c(c2)O[C@H](CN(C)C(=O)CC2CC2)[C@H](C)CN([C@@H](C)CO)S3(=O)=O)cc1 ?
IL-1B inflam inh: -1.3; TDP1 cell CPT: -5.9%; TDP1 cell noCPT: -23.1%; TGFb inhibitor: -9.8%; HepG2 tox: 3.4%

Results for COc1cccc(/C=N/n2nnnc2N)c1OCc1ccccc1Cl ?
IL-1B inflam inh: 10.1; TDP1 cell CPT: -3.4%; ASM inhibitor: 0.0%; TDP1 cell noCPT: -16.4%; TGFb inhibitor: 3.0%; HepG2 tox: -9.8%

What do the screens show for `Cc1c(Cl)cccc1NC(=O)Nc1c(C)n(C)n(-c2ccccc2)c1=O`?
IL-1B inflam inh: 0.3; TDP1 cell CPT: -6.4%; ASM inhibitor: -1.4%; TDP1 cell noCPT: -1.2%; TGFb inhibitor: -2.0%; HepG2 tox: -6.2%

Results for CC(C)n1c(SCC(=O)Nc2ccc(F)cc2)nnc1C1CC1 ?
IL-1B inflam inh: -7.4; TDP1 cell CPT: -5.3%; ASM inhibitor: 5.8%; TDP1 cell noCPT: 1.2%; TGFb inhibitor: 0.0%; HepG2 tox: -30.0%

What do the screens show for `COc1ccccc1N(CC1CO1)S(=O)(=O)c1ccccc1` (stereo not given)?
IL-1B inflam inh: -6.5; TDP1 cell CPT: inconclusive; ASM inhibitor: -16.5%; TDP1 cell noCPT: inconclusive; TGFb inhibitor: inconclusive; HepG2 tox: -19.2%

Results for CCCCC(=O)NC(c1cccs1)c1cc(Cl)c2cccnc2c1O (stereo not given) ?
IL-1B inflam inh: 50.0; TDP1 cell CPT: 3.66µM*; ASM inhibitor: -1.0%; TDP1 cell noCPT: 2.59µM*; TGFb inhibitor: 0.3%; HepG2 tox: 3.3%

Results for Cc1ccc(Cn2nnc(C(=O)Nc3cccc(C)c3C)c2N)cc1 ?
IL-1B inflam inh: -6.4; TDP1 cell CPT: inconclusive; ASM inhibitor: -2.1%; TDP1 cell noCPT: 20.6µM*; TGFb inhibitor: -7.0%; HepG2 tox: 0.4%

What do the screens show for `CN(Cc1ccccn1)Cc1cn(Cc2ccccc2)nc1-c1ccc2c(c1)OCO2`?
IL-1B inflam inh: inconclusive; TDP1 cell CPT: -27.0%; ASM inhibitor: 1.0%; TDP1 cell noCPT: 23.1µM*; TGFb inhibitor: 16.5%; HepG2 tox: 1.6%

Results for CCC[n+]1c(C)sc2c3c(ccc21)CCCC3 ?
IL-1B inflam inh: -96.8*; TDP1 cell CPT: 1.84µM*; ASM inhibitor: -6.4%; TDP1 cell noCPT: 2.31µM*; TGFb inhibitor: -35.7%; HepG2 tox: -3.5%

Results for Fc1cccc(-c2nnn3c2nc(NCCc2ccccc2)c2ccccc23)c1 ?
TDP1 cell CPT: 5.1%; TDP1 cell noCPT: -13.9%; TGFb inhibitor: -32.9%; HepG2 tox: -10.5%

How did CC(C)Cc1ccc(-c2cc3nc(NCC4CC4)ccn3n2)cc1 do in these assays?
IL-1B inflam inh: 0.0; TDP1 cell CPT: 20.6µM*; TDP1 cell noCPT: inconclusive; TGFb inhibitor: -24.3%; HepG2 tox: -36.9%

What do the screens show for `CCOC(=O)c1c(C)c(C(=O)Nc2cc(OC)ccc2OC)c(C)n1CC`?
IL-1B inflam inh: -1.7; TDP1 cell CPT: 6.51µM*; ASM inhibitor: -1.9%; TDP1 cell noCPT: 18.4µM*; TGFb inhibitor: -1.6%; HepG2 tox: -25.6%

How did COc1ccc(CN(C)CC(=O)Nc2cc(OC)c([N+](=O)[O-])cc2C)c(OC)c1 do in these assays?
IL-1B inflam inh: inconclusive; TDP1 cell CPT: 13µM*; ASM inhibitor: -5.8%; TDP1 cell noCPT: 14.6µM*; TGFb inhibitor: -26.8%; HepG2 tox: -20.0%

What do the screens show for `Cc1ccc(-c2[nH]c3ccccc3c2C(C[N+](=O)[O-])c2ccco2)cc1` (stereo not given)?
IL-1B inflam inh: -1.2; TDP1 cell CPT: inconclusive; ASM inhibitor: -3.6%; TDP1 cell noCPT: inconclusive; TGFb inhibitor: inconclusive; HepG2 tox: 15.8µM*

Results for Cc1ccccc1C(=O)NC(=O)Nc1ccc(-n2nc(C(F)(F)F)cc2C(F)(F)F)cc1 ?
TDP1 cell CPT: -23.9%; TDP1 cell noCPT: inconclusive; TGFb inhibitor: 3.6%; HepG2 tox: -6.8%

How did CCCCSc1ncnc2c1c(-c1ccccc1)cn2-c1cccc(F)c1 do in these assays?
TDP1 cell CPT: -9.8%; TDP1 cell noCPT: -8.1%; TGFb inhibitor: 1.3%; HepG2 tox: -25.1%

Results for CCOc1cc2c3c(c1)C1(Nc4ccccc4S1)C(=O)N3C(C)(C)CC2C (stereo not given) ?
IL-1B inflam inh: 14.6; TDP1 cell CPT: 18.4µM*; ASM inhibitor: inconclusive; TDP1 cell noCPT: inconclusive; TGFb inhibitor: 12.6µM*; HepG2 tox: -34.6%
